# Experimental data published in publication PMC7862700, “An all-to-all approach to the identification of sequence-specific readers for epigenetic DNA modifications on cytosine”.
# Tests used:
# Assay in all cases: DAPPL (digital affinity profiling via proximity ligation, sequencing); 10 mM Tris-HCl pH 7.5, 50 mM NaCl, 1 mM DTT, 4% glycerol, room temperature, 30 min; GST-TFs on glutathione beads, 16-mer random dsDNA library, 0.1% formaldehyde crosslink after washing; high values mean tight binding
# Conditions in all cases: protein: recombinant; tags: N-terminal GST; dsDNA, one strand shown
# GABPA = target: T1, GABPA (Homo sapiens, UniProt Q06546 1-454)
# T1 sequence: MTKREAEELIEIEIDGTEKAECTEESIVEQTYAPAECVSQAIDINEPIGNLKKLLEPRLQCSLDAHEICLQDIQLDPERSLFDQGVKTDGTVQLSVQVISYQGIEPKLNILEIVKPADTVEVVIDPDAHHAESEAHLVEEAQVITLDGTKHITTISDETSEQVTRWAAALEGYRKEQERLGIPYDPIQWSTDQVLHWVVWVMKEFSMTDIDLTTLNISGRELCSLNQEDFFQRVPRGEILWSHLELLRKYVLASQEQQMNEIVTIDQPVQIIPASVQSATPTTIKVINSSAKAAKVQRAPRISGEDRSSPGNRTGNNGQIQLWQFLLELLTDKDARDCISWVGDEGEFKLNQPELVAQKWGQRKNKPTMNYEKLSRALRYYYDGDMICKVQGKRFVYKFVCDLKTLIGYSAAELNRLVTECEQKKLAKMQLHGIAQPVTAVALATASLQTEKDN
# In short: (§1)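 In yeast, human transcription factors were expressed with a GST fusion, then pulled down on glutathione beads and given DNA barcodes. Pooled with a tag-only sample, they were exposed to 200 nmole of a 16-mer random double-stranded DNA library (Tris/NaCl/DTT/glycerol buffer, room temperature, 30 min), washed, crosslinked with 0.1% formaldehyde, proximity-ligated using BsaI/T4 ligase for 1 h at 37 °C, PCR-amplified and read on an Illumina NextSeq500. Each hexamer's frequency of reads for a factor, divided by the matching frequency for the tag-only sample, gives the binding signal.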
# ELF1 = ELF1 (Homo sapiens, UniProt P32519 1-619)
# Chain of ELF1 (P32519 whole entry): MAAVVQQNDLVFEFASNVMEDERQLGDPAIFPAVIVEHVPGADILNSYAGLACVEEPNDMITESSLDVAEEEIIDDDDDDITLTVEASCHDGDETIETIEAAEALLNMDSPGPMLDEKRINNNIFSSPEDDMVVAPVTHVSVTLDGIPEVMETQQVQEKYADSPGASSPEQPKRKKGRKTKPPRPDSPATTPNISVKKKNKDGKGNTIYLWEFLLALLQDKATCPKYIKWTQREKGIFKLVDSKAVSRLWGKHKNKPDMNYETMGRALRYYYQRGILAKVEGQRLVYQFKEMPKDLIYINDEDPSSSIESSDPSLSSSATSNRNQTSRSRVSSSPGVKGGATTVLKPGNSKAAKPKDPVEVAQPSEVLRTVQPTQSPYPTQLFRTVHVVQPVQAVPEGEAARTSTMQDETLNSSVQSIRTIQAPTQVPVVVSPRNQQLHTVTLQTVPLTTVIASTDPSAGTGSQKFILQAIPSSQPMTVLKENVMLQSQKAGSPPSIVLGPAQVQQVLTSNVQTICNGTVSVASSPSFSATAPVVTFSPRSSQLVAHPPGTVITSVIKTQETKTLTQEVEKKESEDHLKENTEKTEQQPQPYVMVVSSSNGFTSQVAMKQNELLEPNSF
# In short: as §1
# SPIB = SPIB (Homo sapiens, UniProt Q01892 1-262)
# Chain of SPIB (Q01892 whole entry): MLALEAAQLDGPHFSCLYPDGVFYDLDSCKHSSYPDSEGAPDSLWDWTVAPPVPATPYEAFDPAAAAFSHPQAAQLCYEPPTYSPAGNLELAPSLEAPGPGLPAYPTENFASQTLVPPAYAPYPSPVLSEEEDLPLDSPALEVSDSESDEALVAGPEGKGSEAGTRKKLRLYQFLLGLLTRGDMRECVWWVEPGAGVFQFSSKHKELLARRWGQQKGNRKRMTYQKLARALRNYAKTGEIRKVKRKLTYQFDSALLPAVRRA
# In short: as §1
# ELK3 = target: T2, ELK3 (Homo sapiens, UniProt P41970 1-407)
# T2 sequence: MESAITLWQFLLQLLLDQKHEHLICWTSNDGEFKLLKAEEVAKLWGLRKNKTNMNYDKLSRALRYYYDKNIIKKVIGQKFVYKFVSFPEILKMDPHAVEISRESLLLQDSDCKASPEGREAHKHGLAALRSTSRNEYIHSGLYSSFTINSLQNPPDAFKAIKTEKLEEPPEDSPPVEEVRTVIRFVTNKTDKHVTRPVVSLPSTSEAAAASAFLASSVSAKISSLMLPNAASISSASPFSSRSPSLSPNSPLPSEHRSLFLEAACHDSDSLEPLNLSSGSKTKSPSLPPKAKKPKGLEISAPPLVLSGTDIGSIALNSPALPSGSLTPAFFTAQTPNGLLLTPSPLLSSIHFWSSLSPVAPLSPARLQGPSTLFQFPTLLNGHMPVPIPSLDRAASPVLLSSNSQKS
# In short: as §1
# SPIC = target: T3, SPIC (Homo sapiens, UniProt Q8N5J4 1-248)
# T3 sequence: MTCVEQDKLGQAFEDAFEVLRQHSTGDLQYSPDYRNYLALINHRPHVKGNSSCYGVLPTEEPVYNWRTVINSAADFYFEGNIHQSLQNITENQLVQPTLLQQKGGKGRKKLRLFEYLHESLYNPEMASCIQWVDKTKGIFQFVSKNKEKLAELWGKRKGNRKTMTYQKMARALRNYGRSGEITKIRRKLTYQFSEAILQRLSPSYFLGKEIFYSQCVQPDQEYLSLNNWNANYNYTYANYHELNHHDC
# In short: as §1
# ELK4 = target: T4, ELK4 (Homo sapiens, UniProt P28324-2 1-405)
# T4 sequence: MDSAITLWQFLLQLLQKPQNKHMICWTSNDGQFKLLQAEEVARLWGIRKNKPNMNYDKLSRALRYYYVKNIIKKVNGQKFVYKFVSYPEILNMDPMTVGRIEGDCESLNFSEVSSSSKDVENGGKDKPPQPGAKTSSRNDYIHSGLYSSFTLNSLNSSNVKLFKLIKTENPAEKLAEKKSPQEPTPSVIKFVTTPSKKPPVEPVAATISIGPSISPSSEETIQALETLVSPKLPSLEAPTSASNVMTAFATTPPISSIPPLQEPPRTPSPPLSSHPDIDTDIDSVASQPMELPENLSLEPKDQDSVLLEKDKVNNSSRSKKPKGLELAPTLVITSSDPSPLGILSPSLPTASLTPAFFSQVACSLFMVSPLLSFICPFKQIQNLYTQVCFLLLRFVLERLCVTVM
# In short: as §1
# ETV1 = ETV1 (Homo sapiens, UniProt P50549 1-477)
# Chain of ETV1 (P50549 whole entry): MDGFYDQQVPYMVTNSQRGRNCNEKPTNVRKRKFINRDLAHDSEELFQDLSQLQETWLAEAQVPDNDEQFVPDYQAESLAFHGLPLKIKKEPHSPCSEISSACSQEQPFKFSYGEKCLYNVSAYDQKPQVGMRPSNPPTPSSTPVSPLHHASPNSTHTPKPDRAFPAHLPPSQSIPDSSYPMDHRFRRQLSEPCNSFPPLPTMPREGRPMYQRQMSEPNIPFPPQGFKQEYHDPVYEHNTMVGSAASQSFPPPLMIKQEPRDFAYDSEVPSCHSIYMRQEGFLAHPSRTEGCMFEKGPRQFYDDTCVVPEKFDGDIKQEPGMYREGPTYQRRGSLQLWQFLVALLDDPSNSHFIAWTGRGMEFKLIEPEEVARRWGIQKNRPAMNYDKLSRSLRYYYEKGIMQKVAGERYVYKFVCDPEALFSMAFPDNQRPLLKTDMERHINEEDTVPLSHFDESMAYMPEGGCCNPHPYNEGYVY
# In short: as §1
# ERF = target: T5, ERF (Homo sapiens, UniProt P50548 1-548)
# T5 sequence: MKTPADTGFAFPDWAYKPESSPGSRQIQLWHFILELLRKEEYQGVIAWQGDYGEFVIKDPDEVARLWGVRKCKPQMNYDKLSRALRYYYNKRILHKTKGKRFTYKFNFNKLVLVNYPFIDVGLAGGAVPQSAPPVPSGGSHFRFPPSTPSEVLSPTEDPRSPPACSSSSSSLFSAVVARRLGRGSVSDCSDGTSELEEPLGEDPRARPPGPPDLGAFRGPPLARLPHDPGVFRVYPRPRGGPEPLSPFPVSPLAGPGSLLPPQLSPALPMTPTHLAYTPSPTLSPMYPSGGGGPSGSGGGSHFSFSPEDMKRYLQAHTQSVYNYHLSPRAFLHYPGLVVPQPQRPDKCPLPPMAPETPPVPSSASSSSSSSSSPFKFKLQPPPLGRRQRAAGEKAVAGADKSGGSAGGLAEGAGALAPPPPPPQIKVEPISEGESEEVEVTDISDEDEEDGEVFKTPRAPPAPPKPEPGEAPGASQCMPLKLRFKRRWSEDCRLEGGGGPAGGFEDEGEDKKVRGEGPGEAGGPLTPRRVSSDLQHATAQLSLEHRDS
# In short: as §1
# ETV3L = target: T6, ETV3L (Homo sapiens, UniProt Q6ZN32 1-361)
# T6 sequence: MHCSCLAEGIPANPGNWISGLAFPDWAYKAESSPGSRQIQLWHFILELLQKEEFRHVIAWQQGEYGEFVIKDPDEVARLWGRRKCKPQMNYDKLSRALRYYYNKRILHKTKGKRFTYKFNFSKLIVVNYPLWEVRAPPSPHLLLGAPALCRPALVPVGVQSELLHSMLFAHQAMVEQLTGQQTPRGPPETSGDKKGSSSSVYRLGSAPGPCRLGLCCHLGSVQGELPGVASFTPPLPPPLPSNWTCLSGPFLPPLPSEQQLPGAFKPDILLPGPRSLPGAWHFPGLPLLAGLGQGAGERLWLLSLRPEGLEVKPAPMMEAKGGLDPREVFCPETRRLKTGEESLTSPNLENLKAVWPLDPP
# In short: as §1
# SPDEF = target: T7, SPDEF (Homo sapiens, UniProt O95238 1-335)
# T7 sequence: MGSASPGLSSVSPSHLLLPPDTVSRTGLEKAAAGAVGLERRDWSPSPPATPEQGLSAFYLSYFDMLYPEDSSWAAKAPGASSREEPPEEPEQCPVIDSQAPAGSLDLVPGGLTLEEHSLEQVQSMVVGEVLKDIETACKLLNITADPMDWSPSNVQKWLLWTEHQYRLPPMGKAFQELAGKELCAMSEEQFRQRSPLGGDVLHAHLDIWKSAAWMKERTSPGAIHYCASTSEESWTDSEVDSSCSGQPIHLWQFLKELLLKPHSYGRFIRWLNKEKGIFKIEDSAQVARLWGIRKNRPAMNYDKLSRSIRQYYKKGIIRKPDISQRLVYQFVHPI
# In short: as §1
# ETV7 = target: T8, ETV7 (Homo sapiens, UniProt Q9Y603 1-341)
# T8 sequence: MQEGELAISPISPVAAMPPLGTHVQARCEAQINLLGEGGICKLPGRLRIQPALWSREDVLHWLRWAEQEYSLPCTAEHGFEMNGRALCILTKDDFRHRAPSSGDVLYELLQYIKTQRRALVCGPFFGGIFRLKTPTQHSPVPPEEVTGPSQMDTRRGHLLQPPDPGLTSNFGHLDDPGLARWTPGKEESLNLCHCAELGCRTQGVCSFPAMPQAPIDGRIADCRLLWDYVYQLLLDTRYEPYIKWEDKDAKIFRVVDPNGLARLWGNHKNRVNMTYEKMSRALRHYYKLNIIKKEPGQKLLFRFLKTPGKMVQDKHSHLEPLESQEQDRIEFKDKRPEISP
# In short: as §1
# ETV2 = target: T9, ETV2 (Homo sapiens, UniProt O00321 1-342)
# T9 sequence: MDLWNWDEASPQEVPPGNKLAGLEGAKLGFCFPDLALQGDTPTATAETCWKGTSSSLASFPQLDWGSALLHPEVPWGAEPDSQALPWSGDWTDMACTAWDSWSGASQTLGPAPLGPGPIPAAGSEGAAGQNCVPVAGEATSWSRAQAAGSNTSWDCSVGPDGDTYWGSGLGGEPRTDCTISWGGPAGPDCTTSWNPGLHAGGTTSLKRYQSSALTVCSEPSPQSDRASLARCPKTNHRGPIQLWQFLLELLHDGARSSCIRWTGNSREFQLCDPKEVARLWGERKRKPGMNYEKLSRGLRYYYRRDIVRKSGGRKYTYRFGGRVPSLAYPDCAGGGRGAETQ
# In short: as §1
# CRX = CRX (Homo sapiens, UniProt O43186 1-299)
# Chain of CRX (O43186 whole entry): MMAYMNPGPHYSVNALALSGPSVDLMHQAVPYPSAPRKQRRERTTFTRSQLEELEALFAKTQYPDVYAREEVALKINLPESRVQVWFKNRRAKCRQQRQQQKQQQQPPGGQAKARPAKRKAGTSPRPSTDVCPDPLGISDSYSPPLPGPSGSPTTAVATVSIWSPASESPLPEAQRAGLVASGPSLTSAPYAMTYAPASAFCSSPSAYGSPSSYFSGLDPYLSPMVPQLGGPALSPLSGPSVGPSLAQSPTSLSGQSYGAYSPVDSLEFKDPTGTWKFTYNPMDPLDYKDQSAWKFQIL
# In short: as §1
# ELK1 = target: T10, ELK1 (Homo sapiens, UniProt P19419 1-428)
# T10 sequence: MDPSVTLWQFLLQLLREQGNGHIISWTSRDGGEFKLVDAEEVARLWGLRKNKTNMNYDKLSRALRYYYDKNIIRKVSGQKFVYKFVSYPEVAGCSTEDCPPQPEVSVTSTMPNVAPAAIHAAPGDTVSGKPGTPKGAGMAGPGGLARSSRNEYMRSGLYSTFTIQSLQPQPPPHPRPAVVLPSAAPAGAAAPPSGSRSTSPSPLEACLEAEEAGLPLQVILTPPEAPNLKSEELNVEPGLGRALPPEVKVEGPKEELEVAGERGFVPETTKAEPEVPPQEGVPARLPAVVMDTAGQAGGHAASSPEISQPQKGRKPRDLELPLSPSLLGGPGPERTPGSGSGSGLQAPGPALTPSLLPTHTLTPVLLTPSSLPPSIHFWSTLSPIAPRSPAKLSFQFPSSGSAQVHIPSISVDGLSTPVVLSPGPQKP
# In short: as §1
# ELF4 = ELF4 (Homo sapiens, UniProt Q99607 1-663)
# Chain of ELF4 (Q99607 whole entry): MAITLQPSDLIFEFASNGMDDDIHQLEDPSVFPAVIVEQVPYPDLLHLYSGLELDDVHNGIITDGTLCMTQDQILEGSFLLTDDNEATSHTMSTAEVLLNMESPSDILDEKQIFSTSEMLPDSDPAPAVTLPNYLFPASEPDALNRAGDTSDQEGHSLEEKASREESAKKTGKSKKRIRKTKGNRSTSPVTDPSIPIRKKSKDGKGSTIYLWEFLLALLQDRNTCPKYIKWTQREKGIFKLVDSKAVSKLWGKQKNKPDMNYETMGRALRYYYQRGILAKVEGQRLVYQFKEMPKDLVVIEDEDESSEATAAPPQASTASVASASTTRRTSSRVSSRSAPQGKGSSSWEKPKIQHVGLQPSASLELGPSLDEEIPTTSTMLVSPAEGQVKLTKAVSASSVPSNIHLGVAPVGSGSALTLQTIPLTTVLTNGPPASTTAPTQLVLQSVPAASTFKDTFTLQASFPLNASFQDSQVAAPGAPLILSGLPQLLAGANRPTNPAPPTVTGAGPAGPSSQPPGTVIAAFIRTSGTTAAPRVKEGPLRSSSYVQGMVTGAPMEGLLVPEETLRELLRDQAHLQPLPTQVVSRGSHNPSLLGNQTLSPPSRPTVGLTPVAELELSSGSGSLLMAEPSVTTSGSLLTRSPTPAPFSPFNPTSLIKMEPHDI
# In short: as §1
# ETV6 = ETV6 (Homo sapiens, UniProt P41212 1-452)
# Chain of ETV6 (P41212 whole entry): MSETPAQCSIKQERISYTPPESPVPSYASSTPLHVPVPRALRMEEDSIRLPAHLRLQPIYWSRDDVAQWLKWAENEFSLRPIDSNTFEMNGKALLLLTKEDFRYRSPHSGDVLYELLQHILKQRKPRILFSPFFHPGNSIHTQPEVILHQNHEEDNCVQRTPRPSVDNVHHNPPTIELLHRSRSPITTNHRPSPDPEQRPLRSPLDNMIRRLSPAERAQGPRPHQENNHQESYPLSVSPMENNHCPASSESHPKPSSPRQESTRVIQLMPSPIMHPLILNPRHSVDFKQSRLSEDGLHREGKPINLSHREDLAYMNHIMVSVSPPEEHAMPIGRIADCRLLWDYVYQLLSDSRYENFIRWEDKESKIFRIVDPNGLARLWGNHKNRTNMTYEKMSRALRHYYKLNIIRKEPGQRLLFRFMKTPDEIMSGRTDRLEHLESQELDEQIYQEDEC
# In short: as §1
sequence,measurement,setting,value
CCACGT,binding signal,GABPA,"1.09 fold enrichment (6-mer frequency, TF over GST control)"
same,binding signal,ELF1,"1.04 fold enrichment (6-mer frequency, TF over GST control)"
same,binding signal,SPIB,"1.03 fold enrichment (6-mer frequency, TF over GST control)"
same,binding signal,ELK3,"1.05 fold enrichment (6-mer frequency, TF over GST control)"
same,binding signal,SPIC,"1.09 fold enrichment (6-mer frequency, TF over GST control)"
same,binding signal,ELK4,"1.01 fold enrichment (6-mer frequency, TF over GST control)"
same,binding signal,ETV1,"1.01 fold enrichment (6-mer frequency, TF over GST control)"
same,binding signal,ERF,"1.07 fold enrichment (6-mer frequency, TF over GST control)"
same,binding signal,ETV3L,"1.04 fold enrichment (6-mer frequency, TF over GST control)"
same,binding signal,SPDEF,"1.02 fold enrichment (6-mer frequency, TF over GST control)"
same,binding signal,ETV7,"1.06 fold enrichment (6-mer frequency, TF over GST control)"
GCAGAT,binding signal,SPIB,"1.02 fold enrichment (6-mer frequency, TF over GST control)"
same,binding signal,SPIC,"1 fold enrichment (6-mer frequency, TF over GST control)"
same,binding signal,ELK4,"1.04 fold enrichment (6-mer frequency, TF over GST control)"
same,binding signal,ETV2,"1.17 fold enrichment (6-mer frequency, TF over GST control)"
same,binding signal,CRX,"1.21 fold enrichment (6-mer frequency, TF over GST control)"
AACGGT,binding signal,ELK1,"1.06 fold enrichment (6-mer frequency, TF over GST control)"
same,binding signal,ELF4,"1.03 fold enrichment (6-mer frequency, TF over GST control)"
same,binding signal,ETV2,"1.05 fold enrichment (6-mer frequency, TF over GST control)"
same,binding signal,ETV6,"1.01 fold enrichment (6-mer frequency, TF over GST control)"
GCAAGC,binding signal,ELK4,"1.07 fold enrichment (6-mer frequency, TF over GST control)"
